Inconclusive results are not listed. Activity calls are given as the source filed them. Calls come from the whole dose curve; as a rule, active = well fitted cell-killing curve with a large enough effect; inconclusive = small, poorly fitted or top-dose-only effect; inactive = no such curve, though single readings can be large or run the other way.
experiment: qHTS of pediatric cancer cell lines to identify multiple opportunities for drug repurposing: Confirmatory screen for U-2 OS cells (AID 1347122); conditions: U-2 OS osteosarcoma cell viability; series mostly up to 45.9 µM; note: nearly all actives have a fitted effect of over 65% in size
Excerpt: Drug repurposing or repositioning has been offered as a strategy for drug development in oncology programs. This approach has special potential for childhood cancers and other rare or orphan diseases, where the expected return on new drug development has been a disincentive to pharmaceuticals.
In this project we exploit the poly-pharmacology of drugs to discover new indications via phenotypic screening of a panel of 19 well-characterized cell lines derived from solid tumors seen in children and adolescents. The goal is to identify approved drugs with previously unrecognized anticancer properties that has the potential to reveal new mechanisms and biological processes involved in carcinogenesis or drug resistance. We employed a titration-based paradigm (quantitative high-throughput screening or qHTS), where all compounds were tested at multiple concentrations for their effect on cell viability. Concentration-response curves (CRCs) were derived directly from the primary screen, and both potency and efficacy values were used to identify compounds with robust bioactivity profiles. We screened the NIH Chemical Genomics Center (NCGC) Pharmaceutical Collection (NPC) and Mechanism Interrogation Plate (MIPE) small molecule collections of approved and investigational compounds against these cell lines; and measured metabolically active cells after 48 hours of compound treatment as a proxy for cell viability.
Assay Submitter: Nathalia J. Martinez, National Center for Advancing Translational Sciences, National Institutes of Health, Rockville, MD, USA; email: natalia.martinez@nih.gov
[1] Shen, M et al. Quantitative high-throughput phenotypic screening of pediatric cancer cell lines identifies multiple opportunities for drug repurposing. Oncotarget 2017 Dec 19;9(4):4758-4772. PMID 29435139.
The cells were obtained from University of North Carolina (UNC), Pediatric Preclinical Testing Program (PPT), and Coriell Institute (CI).
qHTS cell viability assay:
Cells were assayed in growth media at a density of 500-1,000 cells/well. Five microliters of cells were dispensed into 1,536-well, white, solid-bottom, TC-treated plates (Greiner Bio One) using a multidrop dispenser and incubated at 37 degrees C, 5% CO2, under a humidified atmosphere for 5 hours. Twenty-three nanoliters of compounds and controls (neutral control DMSO or positive control bortezomib at final concentration of 2.3 µM) were subsequently transferred by Kalypsys pintool. For primary screens, the MIPE collection was tested at 11-point dilutions (final concentrations range from 0.78 nM to 46 µM) and the NPC collection at 8-point dilutions (final concentrations range from 0.59 nM to 46 µM). Compounds tested in follow-up screens were assayed at 11-point dilutions. Cells were incubated for 48 hours, followed by addition of 3 µL of CellTiter-Glo (Promega). After a 15 min incubation at room temperature, samples were analyzed for luminescence intensity using a ViewLux High-throughput CCD imager equipped with clear filters.
Potency is the fitted concentration of half-maximal effect.

SMILES | Potency
COc1cccc(Nc2c(C(N)=O)cnc3c(C)cc(S(=O)(=O)c4cccc(C(=O)N(C)C)c4)cc23)c1 | inactive
CN1CCN(Cc2ccc(NC(=O)Nc3ccc(Oc4cc(NC(=O)C5CC5)ncn4)cc3)cc2C(F)(F)F)CC1 | 737 nM (active)
CCC1=C[C@@H]2CN(C1)Cc1c([nH]c3ccccc13)[C@@](C(=O)OC)(c1cc3c(cc1OC)N(C)[C@@H]1[C@@](O)(C(=O)OC)[C@H](OC(C)=O)[C@]4(CC)C=CCN5CC[C@]31[C@@H]54)C2 | 7370 nM (active)
CC(C)c1cc(C(=O)N2Cc3ccc(CN4CCN(C)CC4)cc3C2)c(O)cc1O | 414 nM (active)
CNC(=O)c1ccccc1Nc1nc(Nc2ccc(N3CCOCC3)cc2OC)ncc1Cl | 13100 nM (active)
CC(C)[C@H](C(=O)Nc1ccc(C(=O)NO)cc1)c1ccccc1 | 657 nM (active)
C=CCn1c(=O)c2cnc(Nc3ccc(N4CCN(C)CC4)cc3)nc2n1-c1cccc(C(C)(C)O)n1 | 1650 nM (active)
CN[C@H]1CCc2cc(OC)c(OC)c(OC)c2-c2ccc(OC)c(=O)cc21 | 208 nM (active)
O=C(Cc1ccc(-c2ccc(OCCN3CCOCC3)cc2)cn1)NCc1ccccc1 | 369 nM (active)
CC(C)c1nn(-c2c(Cl)cccc2Cl)c2nc(Cc3ccc(OCCO)cc3)[nH]c(=O)c12 | 82.7 nM (active)
Cc1ccc(C(=O)Nc2cccc(C(F)(F)F)c2)cc1-c1ccc2nc(NCCN3CCOCC3)ncc2c1 | 4140 nM (active)
Cc1ccc(C(=O)Nc2ccc(CN3CCN(C)CC3)c(C(F)(F)F)c2)cc1C#Cc1cnc2cccnn12 | 2930 nM (active)
Cc1cnc(Nc2ccc(F)cc2Cl)nc1-c1c[nH]c(C(=O)N[C@H](CO)c2cccc(Cl)c2)c1 | 6570 nM (active)
Cn1c(=O)n(-c2ccc(C(C)(C)C#N)cc2)c2c3cc(-c4cnc5ccccc5c4)ccc3ncc21 | 2930 nM (active)
C#Cc1cccc(Nc2ncnc3cc(OC)c(OCCCCCCC(=O)NO)cc23)c1 | 1350 nM (active)
COc1cc2nccc(Oc3ccc(NC(=O)C4(C(=O)Nc5ccc(F)cc5)CC4)cc3)c2cc1OC | 23300 nM (active)
C=CC(=O)Nc1cc2c(Nc3ccc(F)c(Cl)c3)ncnc2cc1C#CC(C)(C)N1CCN(C)CC1 | 4790 nM (active)
CN(C)Cc1c(C(=O)NCCOc2ccc(C(=O)NO)cc2)oc2ccccc12 | 657 nM (active)
C=CC(=O)Nc1cccc(Oc2nc(Nc3ccc(N4CCN(C)CC4)cc3)ncc2Cl)c1 | 2610 nM (active)
O=C(C=Cc1cccc(S(=O)(=O)Nc2ccccc2)c1)NO | 2400 nM (active)

SMILES | Potency
COC(=O)[C@]12CCC(C)(C)C[C@@H]1[C@@H]1C(=O)C=C3[C@@]4(C)C=C(C#N)C(=O)C(C)(C)[C@@H]4CC[C@@]3(C)[C@]1(C)CC2 | 2080 nM (active)
COc1ccc(-c2cc3c(C)nc(N)nc3n(C3CCC(OCCO)CC3)c2=O)cn1 (stereo not given) | inactive
COCCn1c2c([n+](Cc3cnccn3)c1C)C(=O)c1ccccc1C2=O | 14.7 nM (active)
CNC(=O)c1nn(C)c2c1C(C)(C)Cc1cnc(Nc3ccc(N4CCN(C)CC4)cc3)nc1-2 | 1310 nM (active)
Nc1cc(C(F)(F)F)c(-c2cc(N3CCOCC3)nc(N3CCOCC3)n2)cn1 | 5220 nM (active)
Nc1ccccc1NC(=O)c1ccc(CNC(=O)OCc2cccnc2)cc1 | 135 nM (active)
CCS(=O)(=O)c1cccc(-c2cc(C(=O)NC3CCN(C)CC3)c(C)c3[nH]c4ncc(C)cc4c23)c1 | 10400 nM (active)
COC(=O)Nc1ccc(-c2nc(N3CCOCC3)c3cnn(C4CCN(Cc5cccnc5)CC4)c3n2)cc1 | 11700 nM (active)
Cc1nc2ccc(CN(C)c3ccc(C(=O)N[C@@H](CCC(=O)O)C(=O)O)s3)cc2c(=O)[nH]1 | inactive
CC(C)(C)c1cnc(CSc2cnc(NC(=O)C3CCNCC3)s2)o1 | 1310 nM (active)
CC(C)(C)c1cc(NC(=O)Nc2ccc(-c3cn4c(n3)sc3cc(OCCN5CCOCC5)ccc34)cc2)no1 | 20800 nM (active)
COC(=O)c1ccc2c(C(=Nc3ccc(N(C)C(=O)CN4CCN(C)CC4)cc3)c3ccccc3)c(O)[nH]c2c1 | 13100 nM (active)
CCc1c2c(nc3ccc(O)cc13)-c1cc3c(c(=O)n1C2)COC(=O)[C@]3(O)CC | 3690 nM (active)
Cc1cc(N2CCOCC2)cc2[nH]c(-c3c(NC[C@@H](O)c4cccc(Cl)c4)cc[nH]c3=O)nc12 | 7370 nM (active)
CC1=C(CO)C(=O)O[C@@H]([C@@H](C)[C@H]2CC[C@H]3[C@@H]4C[C@H]5O[C@]56[C@@H](O)C=CC(=O)[C@]6(C)[C@@H]4CC[C@]23C)C1 | inactive
CC1(C)OC2=C(C(=O)c3ccccc3C2=O)[C@H](NCc2ccccc2)[C@H]1O | 1850 nM (active)
COc1ccc(C=Cc2cc(OC)c(OC)c(OC)c2)cc1O | 26.1 nM (active)
CCNC(=O)Nc1ccc2ncc(Nc3ccc(C)cc3)nc2n1 | inactive
COc1cc2c(Oc3ccc(-c4cnc(Nc5ccc(F)cc5)n(C)c4=O)cc3F)ccnc2cc1OCCCN1CCOCC1 | 4650 nM (active)
Cc1nc2cnc3ccc(C#Cc4cccnc4)cc3c2n1-c1ccc(C(C)(C)C#N)cc1 | 2140 nM (active)

Source: PubChem BioAssay (NCATS)
